Bioassay records: PubChem, National Center for Advancing Translational Sciences (NCATS)
Pf Dd2 inh: qHTS Primary assay for Inhibitors of Plasmodium falciparum Dd2 growth in vitro; Potency, µM (titrated, usually from 28.9 µM), most hits filed as inhibitors; P. falciparum Dd2 growth, SYBR Green, 72 h; 120,000 tested, 4.3% active; active = well fitted inhibition curve with a large enough effect; note: nearly all actives have a fitted effect of over 65% in size
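Infected erythrocytes (Dd2, 0.3% parasitemia, 2.5% hematocrit final) are added to compound in RPMI-1640/Albumax II medium, grown 72 h at 37C in low oxygen, then lysed with saponin/Triton-X containing SYBR Green and read by fluorescence.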
Hits are given with their value; - = inactive; [ ] = remark or other dose. The full list was thinned out, with hits kept by preference.

SMILES	Pf Dd2 inh
O=C(NCc1cccs1)c1ccc(CSc2nc3ccncc3n2Cc2cccc(F)c2)cc1	8.9µM
CC(=O)C1=C(c2ccc(C)cc2)N(C(C)=O)n2c(nnc2-c2ccccc2)S1	7.9µM
CCCc1cc(CN(C)C(=O)C2CC(=O)N(c3ccc(C(C)C)cc3)C2)[nH]n1 (stereo not drawn)	-
CCCCNc1nc2c(S(=O)(=O)c3ccc(Cl)cc3)nnn2c2ccsc12	-
Cc1cccc(NC(=O)c2cc3n(n2)CC(c2ccc(Cl)cc2)OC3)c1C (stereo not drawn)	-
O=C(NCCCN1CCCC1=O)C1CN(S(=O)(=O)c2ccccc2)CC12CCCCC2 (stereo not drawn)	-
O=C(C1CC1)N1CCC(n2cc(-c3nc(-c4ccccc4)no3)nn2)CC1	-
COC(=O)CNC(=O)C1c2ccccc2C(=O)N(Cc2ccccc2)C12CCCC2 (stereo not drawn)	-
Cc1nc2n(c1C(=O)Nc1nccs1)CCC(Nc1ccccc1)C2 (stereo not drawn)	-
O=C1CC(c2ccccc2)N(Cc2ccncc2)CCCN(C(=O)c2ccc3ncccc3c2)CCN1 (stereo not drawn)	6.3µM
COc1cccc(/C=C/c2nc3ccccc3c(=O)n2-c2ccc(C)c(C)c2)c1OC	-
COCCOc1cc(C)c2c(c1C)C[C@H](C(C)C(=O)NC(C)(C)C)CC2 (stereo partly drawn)	-
Cc1nn(-c2ccccn2)c(C)c1[C@@H]1C=C[C@@H](NC(=O)CC(C)(C)CC(=O)O)C1	-
CSCCCN1CC[C@@H](NC(=O)c2ccncc2)[C@H](O)C1	-
COc1cccc(CN2CCOC3CCN(Cc4cccc(Cl)c4)CC3C2=O)c1 (stereo not drawn)	-
COc1ccc(OC)c(NC(=O)c2c(OC)cc(=O)n3c2CCCC3)c1	-
O=C(Cc1c[nH]c2ncc(-c3ccsc3)cc12)N1CCOCC1	-
Fc1ccc2nc([C@H]3CCN(Cc4cccs4)C3)[nH]c2c1	11µM
NC(=O)CNC(=O)c1cc2c(s1)CCN(C(=O)c1ccc(Cl)cc1)C2	-
O=C(NCCc1ccc(Cl)cc1)c1nc(-c2ccc(Cl)cc2Cl)c2ccccn12	-
Cn1nc(C2CCCN2)c2c(C(=O)NCC(F)(F)F)cc(C3CC3)nc21 (stereo not drawn)	-
N#Cc1ccc(CN2CCCC3(COc4ccccc4C(=O)N3)C2)cc1 (stereo not drawn)	-
Cc1ccc(S(=O)(=O)N2C[C@H](F)C[C@@H]2C(=O)N2CCOCC2)cc1Cl	-
CC(C)N1C[C@H](O)C[C@H]1c1nnc2n1CCN(C(=O)CCc1c[nH]c3ccccc13)CC2	-
Cc1ccccc1-n1nc(C)c(CCC(=O)N(C)C(C)C)c1Oc1ccccc1F	6.3µM
SMILES	Pf Dd2 inh
COc1nc2c(cc1CNC(=O)CSC)C(=O)N(CCc1ccccn1)C2	-
O=C(C1CCc2nnc(-c3ccc(Cl)cc3Cl)n21)N1CCN(c2ncccn2)CC1 (stereo not drawn)	-
COCCNC(=O)NC[C@H]1O[C@@H]2C[C@@H](CC(=O)N3CCC(F)(F)C3)O[C@@H]2[C@@H]1O	-
Cc1ccccc1-c1[nH]nc2ncc(-c3ccc(F)cc3)nc12	-
Cc1ccccc1C(=O)NCC(c1ccc(N(C)C)cc1)N1CCCC1 (stereo not drawn)	-
COc1ccccc1CNC(=O)c1ccc(CSc2nc3ccncc3n2Cc2cccc(F)c2)cc1	3.5µM
O=C(c1ccc(F)cc1)N1CCCC(c2noc(COc3ccccc3)n2)C1 (stereo not drawn)	-
COc1cc(O)ccc1-c1nc2cc(C)ccn2c1Nc1ccccc1C	7.9µM
O=C(NC1CC1)c1ccccc1OC1CN(C2CCC2)C1	2.82µM
O=C(Nc1ccc(Cl)cc1Cl)c1cnn2c1CN(C(=O)c1ccccc1)CC2	-
CCOc1cc(=O)n2c(c1C(=O)N(CC)Cc1ccncc1)CCCCC2	-
COc1ccc(-c2nc(C(C)C)nc3c2CCN(C(=O)C2CC2)CC3)cc1	-
CCN(CC)Cc1cnc2c(C(=O)NC3CCC(O)CC3)cnn2c1 (stereo not drawn)	-
O=C1NCC2(CCN(CC3CCCCC3)CC2)Oc2ccccc21	-
CC(C)CCN1CCC(N2CCN(C(=O)c3ccsc3)CC2)C1=O (stereo not drawn)	-
CC(C)CCNC(=O)Cn1c(-c2cccs2)cc2cc(F)ccc21	4.5µM
Fc1ccc(CN2CCOC[C@H](Oc3ccccc3)C2)cc1	13µM
CN(C)c1ccc(CN[C@H]2CC(C)(C)[C@@H]3C[C@@](C)(O)CC[C@]23CCC(=O)NCCc2c[nH]c3ccccc23)cc1	-
Cc1cccc(OCCCCn2c(C3CC(=O)N(c4ccccc4Cl)C3)nc3ccccc32)c1 (stereo not drawn)	3.2µM
CCCc1noc(-c2cn(C3CCN(C(=O)c4ccoc4)CC3)nn2)n1	-
O=C(CN1C(=O)COc2ccc(C(=O)COc3ccccc3F)cc21)NCc1ccco1	-
CN1C[C@H](N(C)C)CCC[C@@H](C(=O)NCc2cc(F)cc(F)c2)CC1=O	-
Cc1ccc(NC(=O)Cn2ccn3nc(-c4ccccc4)c(CO)c3c2=O)c(Cl)c1	-
O=C(NCc1ccco1)C1CCN(C(=O)c2ncn3c2COC(c2ccc(F)cc2)C3)CC1 (stereo not drawn)	-
CCN1C(=O)c2ccccc2S(=O)c2ccc(C(=O)N3CCN(c4ccccc4OC)CC3)cc21 (stereo not drawn)	5.01µM
SMILES	Pf Dd2 inh
COCc1nc(C2CCN(C(=O)c3ccco3)C2)no1 (stereo not drawn)	-
COc1ccc(N2CC(c3noc(-c4ccc(C(C)(C)C)cc4)n3)CC2=O)cc1OC (stereo not drawn)	-
COc1ccc(CNC(=O)C[C@@H]2CCNC[C@@H]2Cc2cc(CN(C)Cc3ccccc3)on2)cc1	-
CCOCCCn1c(=N)c(S(=O)(=O)c2ccc(C)cc2)cc2c(=O)n3cccc(C)c3nc21	-
CNC(=O)c1ccc2c(c1)OCCN(c1ccccc1)C2	-
O=C(Cn1cccc1-c1nc(-c2ccccc2)no1)NC1CCCCC1	-
CCC(CC)NC(=O)CC1CCCN(c2cn[nH]c(=O)c2)C1 (stereo not drawn)	-
Cc1ccc(CN2CCC3(CC2)NC(=O)c2ccccc2O3)cc1	-
COc1cccc(NC(=O)CSc2nc(-c3ccccc3)nc3c2Cc2cc(Cl)ccc2O3)c1	-
CCOc1cc(C(=O)Nc2ccc(-c3cn4cccnc4n3)cc2)cc(OCC)c1OCC	-
COc1ccc(-c2ccc(NS(=O)(=O)c3cccc(C)c3)cc2)nn1	-
CCn1cc(CN2CCCC(CNC(=O)c3cc(OC)cc(OC)c3)C2)c(C)n1 (stereo not drawn)	-
O=C1CC[C@]2(C(=O)N3CCCCC3)CCCC[C@H]2N1CCc1ccccc1	-
O=C(N[C@H]1CO[C@H]2[C@@H]1OC[C@@H]2n1cc(CC2CCCCC2)nn1)c1ccc(C(F)(F)F)cc1	-
Cc1ccn2c(=O)c(C(=O)NCc3ccccc3Cl)c(O)nc2c1	-
COCCN(C)C[C@@H]1CN(C(=O)c2ccc(=O)n(C)c2)C[C@@H]1CO	-
CC(C)Oc1ccc(C(=O)NCC(c2ccc(N(C)C)cc2)N2CCCC2)cc1 (stereo not drawn)	10µM
COCC1CN(C(C)=O)CC12CCN(C(=O)c1ccc(C)c(F)c1)CC2 (stereo not drawn)	-
O=C(Cn1ncc2c3ccccc3n(Cc3ccccc3F)c2c1=O)N1CCCCCC1	10µM
